Measured values reported in article PMC7862700, “An all-to-all approach to the identification of sequence-specific readers for epigenetic DNA modifications on cytosine”.

Tests used:
Assay in all cases: DAPPL (digital affinity profiling via proximity ligation, sequencing); 10 mM Tris-HCl pH 7.5, 50 mM NaCl, 1 mM DTT, 4% glycerol, room temperature, 30 min; GST-TFs on glutathione beads, 16-mer random dsDNA library, 0.1% formaldehyde crosslink after washing; high values mean tight binding
Conditions in all cases: protein: recombinant; tags: N-terminal GST; dsDNA, one strand shown
[1] = target: T1, ELK1 (Homo sapiens, UniProt P19419 1-428)
T1 sequence: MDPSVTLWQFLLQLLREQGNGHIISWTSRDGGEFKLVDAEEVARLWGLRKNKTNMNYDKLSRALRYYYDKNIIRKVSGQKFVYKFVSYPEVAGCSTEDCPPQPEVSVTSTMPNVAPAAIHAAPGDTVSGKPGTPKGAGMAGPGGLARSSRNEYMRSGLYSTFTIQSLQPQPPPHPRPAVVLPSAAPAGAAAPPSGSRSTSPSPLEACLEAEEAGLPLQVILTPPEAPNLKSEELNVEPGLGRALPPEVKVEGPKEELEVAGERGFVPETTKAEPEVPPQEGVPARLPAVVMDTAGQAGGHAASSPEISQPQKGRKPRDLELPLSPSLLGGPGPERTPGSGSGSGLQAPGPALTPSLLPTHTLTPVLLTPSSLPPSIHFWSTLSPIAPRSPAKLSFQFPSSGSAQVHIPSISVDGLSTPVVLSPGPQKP
How it was run: (§1)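 Binding signal is each hexamer's read frequency for a factor divided by its frequency in the tag-only sample. The factors were GST-fused human transcription factors from yeast, captured on glutathione beads, DNA-barcoded and pooled with that sample. Pools were incubated with 200 nmole of a random double-stranded 16-mer DNA library in Tris/NaCl/DTT/glycerol buffer at room temperature for 30 min, then washed, crosslinked with 0.1% formaldehyde, proximity-ligated with BsaI/T4 ligase (1 h, 37 °C), PCR-amplified and sequenced on an Illumina NextSeq500.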

[2] = target: T2, GABPA (Homo sapiens, UniProt Q06546 1-454)
T2 sequence: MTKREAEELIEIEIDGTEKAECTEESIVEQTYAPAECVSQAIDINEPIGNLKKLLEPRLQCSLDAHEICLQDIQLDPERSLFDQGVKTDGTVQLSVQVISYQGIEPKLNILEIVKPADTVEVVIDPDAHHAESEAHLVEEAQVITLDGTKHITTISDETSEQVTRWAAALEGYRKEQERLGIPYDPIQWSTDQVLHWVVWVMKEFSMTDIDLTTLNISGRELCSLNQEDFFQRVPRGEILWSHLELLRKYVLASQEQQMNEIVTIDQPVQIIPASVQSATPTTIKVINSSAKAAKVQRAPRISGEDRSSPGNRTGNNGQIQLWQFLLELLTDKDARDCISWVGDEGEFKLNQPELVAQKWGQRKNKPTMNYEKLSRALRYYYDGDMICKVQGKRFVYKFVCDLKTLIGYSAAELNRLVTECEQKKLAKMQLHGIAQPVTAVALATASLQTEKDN
How it was run: as §1

[3] = target: T3, ERG (Homo sapiens, UniProt P11308 1-479)
T3 sequence: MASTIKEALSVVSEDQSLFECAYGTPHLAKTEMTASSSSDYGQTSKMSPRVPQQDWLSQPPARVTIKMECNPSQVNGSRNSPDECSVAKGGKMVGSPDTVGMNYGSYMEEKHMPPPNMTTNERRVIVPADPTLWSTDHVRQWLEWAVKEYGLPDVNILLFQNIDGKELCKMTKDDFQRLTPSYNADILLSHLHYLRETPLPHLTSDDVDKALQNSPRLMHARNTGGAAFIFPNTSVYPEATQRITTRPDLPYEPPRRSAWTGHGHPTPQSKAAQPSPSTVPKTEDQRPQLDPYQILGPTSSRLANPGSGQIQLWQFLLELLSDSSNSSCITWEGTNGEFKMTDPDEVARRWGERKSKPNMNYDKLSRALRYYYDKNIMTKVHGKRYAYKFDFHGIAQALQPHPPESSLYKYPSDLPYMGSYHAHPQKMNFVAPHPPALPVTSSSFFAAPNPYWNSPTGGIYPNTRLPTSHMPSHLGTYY
How it was run: as §1

[4] = target: ELF1 (Homo sapiens, UniProt P32519 1-619)
How it was run: as §1

[5] = target: SPIB (Homo sapiens, UniProt Q01892 1-262)
How it was run: as §1

[6] = target: T4, FEV (Homo sapiens, UniProt Q99581 1-238)
T4 sequence: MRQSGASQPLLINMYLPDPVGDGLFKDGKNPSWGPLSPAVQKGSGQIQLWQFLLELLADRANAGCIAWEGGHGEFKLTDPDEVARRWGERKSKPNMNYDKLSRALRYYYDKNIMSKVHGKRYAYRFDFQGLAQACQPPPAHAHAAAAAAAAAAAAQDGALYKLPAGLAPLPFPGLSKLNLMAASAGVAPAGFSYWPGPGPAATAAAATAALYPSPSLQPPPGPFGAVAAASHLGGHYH
How it was run: as §1

[7] = target: ETV5 (Homo sapiens, UniProt P41161 1-510)
How it was run: as §1

[8] = target: ELF4 (Homo sapiens, UniProt Q99607 1-663)
How it was run: as §1

[9] = target: T5, ELK4 (Homo sapiens, UniProt P28324-2 1-405)
T5 sequence: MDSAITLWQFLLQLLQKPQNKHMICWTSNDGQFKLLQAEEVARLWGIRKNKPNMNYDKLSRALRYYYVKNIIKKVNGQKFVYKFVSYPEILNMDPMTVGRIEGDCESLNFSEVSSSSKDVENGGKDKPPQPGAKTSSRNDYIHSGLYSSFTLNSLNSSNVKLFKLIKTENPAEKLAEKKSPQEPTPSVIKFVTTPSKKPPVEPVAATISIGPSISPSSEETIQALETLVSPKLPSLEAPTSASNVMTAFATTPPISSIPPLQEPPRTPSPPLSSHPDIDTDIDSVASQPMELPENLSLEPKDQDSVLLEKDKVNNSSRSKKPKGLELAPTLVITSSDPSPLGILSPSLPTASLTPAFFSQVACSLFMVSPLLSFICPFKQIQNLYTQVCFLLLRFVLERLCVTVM
How it was run: as §1

[10] = target: T6, ETV2 (Homo sapiens, UniProt O00321 1-342)
T6 sequence: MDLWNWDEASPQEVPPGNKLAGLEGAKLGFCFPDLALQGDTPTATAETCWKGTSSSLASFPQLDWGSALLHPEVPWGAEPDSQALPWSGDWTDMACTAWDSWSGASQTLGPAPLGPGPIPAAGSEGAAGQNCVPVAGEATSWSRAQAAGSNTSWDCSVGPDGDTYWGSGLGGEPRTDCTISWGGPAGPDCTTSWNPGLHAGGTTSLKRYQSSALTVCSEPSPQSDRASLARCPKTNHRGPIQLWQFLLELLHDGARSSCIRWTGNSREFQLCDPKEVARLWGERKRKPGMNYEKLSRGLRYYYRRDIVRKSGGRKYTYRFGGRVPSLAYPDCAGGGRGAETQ
How it was run: as §1

[11] = target: T7, ELF3 (Homo sapiens, UniProt P78545 1-371)
T7 sequence: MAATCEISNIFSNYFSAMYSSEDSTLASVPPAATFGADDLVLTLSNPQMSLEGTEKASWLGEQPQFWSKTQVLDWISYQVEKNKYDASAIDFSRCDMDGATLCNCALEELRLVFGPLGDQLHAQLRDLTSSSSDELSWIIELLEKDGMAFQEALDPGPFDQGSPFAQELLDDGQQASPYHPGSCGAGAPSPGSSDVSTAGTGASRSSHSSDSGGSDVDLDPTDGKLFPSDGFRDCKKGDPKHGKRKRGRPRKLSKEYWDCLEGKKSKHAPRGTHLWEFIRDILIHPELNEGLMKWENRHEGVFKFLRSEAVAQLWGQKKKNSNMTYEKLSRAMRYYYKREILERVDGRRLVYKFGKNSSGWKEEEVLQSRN
How it was run: as §1

[12] = target: ETV1 (Homo sapiens, UniProt P50549 1-477)
How it was run: as §1

[13] = target: T8, ERF (Homo sapiens, UniProt P50548 1-548)
T8 sequence: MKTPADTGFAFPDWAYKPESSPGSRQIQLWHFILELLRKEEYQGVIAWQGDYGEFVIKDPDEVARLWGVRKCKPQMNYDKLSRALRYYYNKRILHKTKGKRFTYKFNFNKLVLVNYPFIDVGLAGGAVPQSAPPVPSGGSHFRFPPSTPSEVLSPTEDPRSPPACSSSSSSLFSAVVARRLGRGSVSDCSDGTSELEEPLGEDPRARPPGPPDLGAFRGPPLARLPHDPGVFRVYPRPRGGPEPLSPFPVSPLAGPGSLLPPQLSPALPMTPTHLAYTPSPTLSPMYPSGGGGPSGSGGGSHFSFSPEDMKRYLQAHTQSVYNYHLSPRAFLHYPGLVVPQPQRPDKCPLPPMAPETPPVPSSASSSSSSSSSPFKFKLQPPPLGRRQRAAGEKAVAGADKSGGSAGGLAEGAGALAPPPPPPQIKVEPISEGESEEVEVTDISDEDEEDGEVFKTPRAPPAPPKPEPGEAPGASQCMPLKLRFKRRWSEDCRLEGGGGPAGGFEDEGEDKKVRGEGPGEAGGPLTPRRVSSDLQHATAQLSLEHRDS
How it was run: as §1

[14] = target: T9, ETV3L (Homo sapiens, UniProt Q6ZN32 1-361)
T9 sequence: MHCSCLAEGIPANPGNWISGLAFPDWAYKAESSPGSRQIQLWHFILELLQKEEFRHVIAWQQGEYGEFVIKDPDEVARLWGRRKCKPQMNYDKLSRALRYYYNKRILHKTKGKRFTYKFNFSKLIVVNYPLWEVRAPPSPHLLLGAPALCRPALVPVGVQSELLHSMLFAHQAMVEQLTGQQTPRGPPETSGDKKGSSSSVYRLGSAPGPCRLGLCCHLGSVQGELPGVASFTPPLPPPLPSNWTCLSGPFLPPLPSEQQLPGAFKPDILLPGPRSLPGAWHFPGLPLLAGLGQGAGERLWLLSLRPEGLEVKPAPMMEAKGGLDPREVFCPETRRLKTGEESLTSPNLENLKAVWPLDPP
How it was run: as §1

[15] = target: T10, ETS2 (Homo sapiens, UniProt P15036 1-469)
T10 sequence: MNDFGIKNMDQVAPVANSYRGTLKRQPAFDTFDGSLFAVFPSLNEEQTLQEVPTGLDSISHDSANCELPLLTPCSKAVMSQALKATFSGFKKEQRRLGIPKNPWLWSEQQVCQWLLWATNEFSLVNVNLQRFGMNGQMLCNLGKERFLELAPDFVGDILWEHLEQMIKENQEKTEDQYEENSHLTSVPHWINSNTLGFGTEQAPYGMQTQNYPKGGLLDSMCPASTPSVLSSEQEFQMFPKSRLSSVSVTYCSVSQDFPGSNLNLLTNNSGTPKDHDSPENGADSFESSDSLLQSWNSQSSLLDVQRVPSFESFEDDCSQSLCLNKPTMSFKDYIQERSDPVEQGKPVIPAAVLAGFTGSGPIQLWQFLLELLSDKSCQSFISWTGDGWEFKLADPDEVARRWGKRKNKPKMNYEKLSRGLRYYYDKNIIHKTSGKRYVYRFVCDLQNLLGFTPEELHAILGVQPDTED
How it was run: as §1

[16] = target: T11, SPDEF (Homo sapiens, UniProt O95238 1-335)
T11 sequence: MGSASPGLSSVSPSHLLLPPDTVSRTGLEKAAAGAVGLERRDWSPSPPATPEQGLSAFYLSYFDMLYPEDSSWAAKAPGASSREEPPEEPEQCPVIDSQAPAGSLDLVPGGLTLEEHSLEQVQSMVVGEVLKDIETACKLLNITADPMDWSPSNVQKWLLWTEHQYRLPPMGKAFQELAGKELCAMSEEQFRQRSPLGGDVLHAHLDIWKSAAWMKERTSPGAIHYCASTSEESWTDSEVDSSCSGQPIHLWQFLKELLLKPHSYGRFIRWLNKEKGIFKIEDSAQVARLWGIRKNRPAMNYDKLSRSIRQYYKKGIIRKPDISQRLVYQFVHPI
How it was run: as §1

[17] = target: T12, ETV7 (Homo sapiens, UniProt Q9Y603 1-341)
T12 sequence: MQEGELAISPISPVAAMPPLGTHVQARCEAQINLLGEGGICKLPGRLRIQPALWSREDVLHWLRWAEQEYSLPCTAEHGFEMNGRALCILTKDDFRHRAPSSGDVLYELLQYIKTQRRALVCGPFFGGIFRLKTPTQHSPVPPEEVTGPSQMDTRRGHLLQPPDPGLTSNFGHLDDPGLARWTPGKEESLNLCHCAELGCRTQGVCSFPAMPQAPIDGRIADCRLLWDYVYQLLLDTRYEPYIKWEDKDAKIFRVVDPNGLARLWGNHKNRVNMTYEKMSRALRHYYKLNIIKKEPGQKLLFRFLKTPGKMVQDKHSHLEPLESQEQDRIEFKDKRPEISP
How it was run: as §1

[18] = target: T13, ETV3 (Homo sapiens, UniProt P41162-2 1-143)
T13 sequence: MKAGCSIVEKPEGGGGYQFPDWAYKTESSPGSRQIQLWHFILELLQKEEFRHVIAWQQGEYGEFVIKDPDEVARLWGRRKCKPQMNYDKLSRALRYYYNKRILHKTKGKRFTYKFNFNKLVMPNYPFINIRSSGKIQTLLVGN
How it was run: as §1

[19] = target: ETV6 (Homo sapiens, UniProt P41212 1-452)
How it was run: as §1

ETV6, sequence (P41212 whole entry): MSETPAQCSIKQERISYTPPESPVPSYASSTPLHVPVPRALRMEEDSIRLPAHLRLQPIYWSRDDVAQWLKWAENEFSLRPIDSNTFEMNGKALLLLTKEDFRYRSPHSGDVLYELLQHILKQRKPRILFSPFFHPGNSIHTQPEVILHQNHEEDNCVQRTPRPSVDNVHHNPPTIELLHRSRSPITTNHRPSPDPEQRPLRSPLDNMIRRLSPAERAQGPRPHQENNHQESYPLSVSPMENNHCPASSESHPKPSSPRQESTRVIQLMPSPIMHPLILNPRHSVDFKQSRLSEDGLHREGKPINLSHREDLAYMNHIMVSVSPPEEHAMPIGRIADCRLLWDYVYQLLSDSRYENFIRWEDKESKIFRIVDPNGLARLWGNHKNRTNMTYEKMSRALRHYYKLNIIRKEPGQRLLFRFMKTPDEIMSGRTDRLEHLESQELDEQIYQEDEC
ETV5, sequence (P41161 whole entry): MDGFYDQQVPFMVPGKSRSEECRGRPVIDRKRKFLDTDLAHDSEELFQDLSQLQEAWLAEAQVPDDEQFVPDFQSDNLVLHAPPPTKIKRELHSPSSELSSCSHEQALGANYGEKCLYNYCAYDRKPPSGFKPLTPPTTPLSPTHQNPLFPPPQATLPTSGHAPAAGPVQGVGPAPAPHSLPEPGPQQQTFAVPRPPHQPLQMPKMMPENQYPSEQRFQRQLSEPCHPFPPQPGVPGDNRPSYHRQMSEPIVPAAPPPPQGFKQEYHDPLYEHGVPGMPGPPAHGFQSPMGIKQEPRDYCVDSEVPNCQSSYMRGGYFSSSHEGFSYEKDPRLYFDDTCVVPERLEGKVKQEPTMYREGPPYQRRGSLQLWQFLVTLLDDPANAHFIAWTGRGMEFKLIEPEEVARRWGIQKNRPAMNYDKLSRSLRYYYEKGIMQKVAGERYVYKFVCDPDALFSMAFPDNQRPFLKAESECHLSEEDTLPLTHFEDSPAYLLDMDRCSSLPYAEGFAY
ELF4, sequence (Q99607 whole entry): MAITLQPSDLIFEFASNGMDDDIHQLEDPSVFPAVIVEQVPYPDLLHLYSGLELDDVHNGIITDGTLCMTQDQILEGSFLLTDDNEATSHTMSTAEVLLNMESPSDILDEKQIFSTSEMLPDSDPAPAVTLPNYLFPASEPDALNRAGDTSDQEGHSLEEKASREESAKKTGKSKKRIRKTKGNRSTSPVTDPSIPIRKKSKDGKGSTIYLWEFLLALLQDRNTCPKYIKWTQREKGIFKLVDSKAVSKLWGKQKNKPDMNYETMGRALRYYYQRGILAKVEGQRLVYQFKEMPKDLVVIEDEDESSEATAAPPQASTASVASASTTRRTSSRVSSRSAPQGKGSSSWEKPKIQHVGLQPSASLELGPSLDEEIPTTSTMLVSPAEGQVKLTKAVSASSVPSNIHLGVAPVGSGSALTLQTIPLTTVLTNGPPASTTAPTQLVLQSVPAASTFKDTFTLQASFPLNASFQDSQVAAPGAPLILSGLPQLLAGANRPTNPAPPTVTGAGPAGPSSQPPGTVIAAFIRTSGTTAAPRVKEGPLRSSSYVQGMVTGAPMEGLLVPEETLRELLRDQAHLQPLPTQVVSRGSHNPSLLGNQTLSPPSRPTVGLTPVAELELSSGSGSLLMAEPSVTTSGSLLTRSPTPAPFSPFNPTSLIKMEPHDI
ETV1, sequence (P50549 whole entry): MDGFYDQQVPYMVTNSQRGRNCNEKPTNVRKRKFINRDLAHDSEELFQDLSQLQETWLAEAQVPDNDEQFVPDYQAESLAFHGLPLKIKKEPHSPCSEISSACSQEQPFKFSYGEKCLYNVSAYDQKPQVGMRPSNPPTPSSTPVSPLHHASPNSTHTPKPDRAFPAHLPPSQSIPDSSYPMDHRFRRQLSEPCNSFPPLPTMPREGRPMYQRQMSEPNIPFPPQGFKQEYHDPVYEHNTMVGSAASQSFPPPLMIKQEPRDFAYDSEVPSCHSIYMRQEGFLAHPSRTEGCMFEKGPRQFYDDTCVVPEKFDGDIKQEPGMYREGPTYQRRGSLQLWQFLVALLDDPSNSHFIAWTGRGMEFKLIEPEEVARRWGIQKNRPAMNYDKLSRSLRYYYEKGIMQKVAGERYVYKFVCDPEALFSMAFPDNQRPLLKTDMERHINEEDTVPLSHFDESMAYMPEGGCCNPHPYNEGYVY
SPIB, sequence (Q01892 whole entry): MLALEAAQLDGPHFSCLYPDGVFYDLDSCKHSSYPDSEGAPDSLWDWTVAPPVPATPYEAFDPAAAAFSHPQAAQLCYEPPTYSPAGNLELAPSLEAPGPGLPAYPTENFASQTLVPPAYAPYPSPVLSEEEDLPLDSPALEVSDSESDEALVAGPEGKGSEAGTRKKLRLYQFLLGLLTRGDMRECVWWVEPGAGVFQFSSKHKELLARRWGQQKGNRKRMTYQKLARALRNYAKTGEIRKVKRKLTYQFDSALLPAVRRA
ELF1, sequence (P32519 whole entry): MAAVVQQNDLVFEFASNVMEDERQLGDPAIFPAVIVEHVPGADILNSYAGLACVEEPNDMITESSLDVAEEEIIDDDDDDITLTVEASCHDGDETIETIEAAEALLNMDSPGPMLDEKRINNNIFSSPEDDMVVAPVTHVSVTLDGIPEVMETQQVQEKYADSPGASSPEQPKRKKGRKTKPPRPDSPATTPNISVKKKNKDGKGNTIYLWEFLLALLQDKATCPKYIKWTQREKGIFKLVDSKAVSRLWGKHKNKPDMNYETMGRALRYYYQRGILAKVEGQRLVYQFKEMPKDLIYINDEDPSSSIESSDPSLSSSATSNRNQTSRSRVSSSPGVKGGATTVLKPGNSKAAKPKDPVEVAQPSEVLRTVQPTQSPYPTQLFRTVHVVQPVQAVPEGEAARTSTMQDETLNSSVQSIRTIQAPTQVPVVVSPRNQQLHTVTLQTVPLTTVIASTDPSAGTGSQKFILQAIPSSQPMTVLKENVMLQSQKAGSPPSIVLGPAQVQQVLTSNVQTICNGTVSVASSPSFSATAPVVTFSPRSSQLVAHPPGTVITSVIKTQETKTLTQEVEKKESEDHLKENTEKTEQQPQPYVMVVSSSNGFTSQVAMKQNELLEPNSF

ATCAAA
binding signal [1]: 1.05 fold enrichment (6-mer frequency, TF over GST control) | binding signal [2]: 1.13 fold enrichment (6-mer frequency, TF over GST control) | binding signal [3]: 1.11 fold enrichment (6-mer frequency, TF over GST control) | binding signal [4]: 1.07 fold enrichment (6-mer frequency, TF over GST control) | binding signal [5]: 1.02 fold enrichment (6-mer frequency, TF over GST control) | binding signal [6]: 1.03 fold enrichment (6-mer frequency, TF over GST control) | binding signal [7]: 1.06 fold enrichment (6-mer frequency, TF over GST control) | binding signal [8]: 1.12 fold enrichment (6-mer frequency, TF over GST control) | binding signal [9]: 1.1 fold enrichment (6-mer frequency, TF over GST control) | binding signal [10]: 1.11 fold enrichment (6-mer frequency, TF over GST control) | binding signal [11]: 1.04 fold enrichment (6-mer frequency, TF over GST control) | binding signal [12]: 1.15 fold enrichment (6-mer frequency, TF over GST control) | binding signal [13]: 1.08 fold enrichment (6-mer frequency, TF over GST control) | binding signal [14]: 1.08 fold enrichment (6-mer frequency, TF over GST control) | binding signal [15]: 1.07 fold enrichment (6-mer frequency, TF over GST control) | binding signal [16]: 1.06 fold enrichment (6-mer frequency, TF over GST control) | binding signal [17]: 1.1 fold enrichment (6-mer frequency, TF over GST control) | binding signal [18]: 1.01 fold enrichment (6-mer frequency, TF over GST control) | binding signal [19]: 1.07 fold enrichment (6-mer frequency, TF over GST control)
